Cycloheximide cs = counter-screen for Shiga toxin inhibitors: cycloheximide protein synthesis inhibition; cell reporter, cycloheximide protein synthesis inhibition counterscreen; hit rate 12% among 300,000; AID 2314; max response, %; in the data active = max response mostly above about 13%, no sharp cut-off; inactive = mostly below about 14%; also: read at 38.3 µM for the half of the compounds with a filed dose; 0% is about no effect
VACV Venus inh = vaccinia inhibition (Venus reporter) | hit rate 0.46% among 330,000 | AID 720580 | Vaccinia virus Venus reporter expression, fluorescence | Potency, µM (highest dose often 36.5 µM), for inactives: top-dose activity change, negative = inhibition, actives largely listed as inhibitors; calls by dose curve; tested in A549 cells; also: potency is read from the fitted curve at half-maximal effect; % is scaled to controls: 0 for no effect and ±100 for the full control effect; nearly all actives have a fitted effect of over 30% in size
Vaccinia mCherry = vaccinia inhibition (mCherry reporter); Vaccinia virus mCherry reporter infection, fluorescence; Potency, µM (top dose mostly 36.5 µM), inactives show at the top dose activity change, negative = inhibition, most hits filed as inhibitors; hit rate 0.63% among 310,000; AID 720579; calls by dose curve; tested in A549 cells; also: potency is read from the fitted curve at half-maximal effect; % is scaled to controls: 0 for no effect and ±100 for the full control effect; nearly all actives have a fitted effect of over 35% in size
LASV entry inh = inhibitors of Lassa virus binding or cell entry; Lassa virus pseudotype entry inhibition, cell reporter; Potency, µM (titrated, usually from 37.9 µM), for inactives: at the highest dose activity change, negative = inhibition, hits mostly inhibitors; hit rate 1.2% among 300,000; calls by dose curve; tested in HEK293 cells; also: potency is read from the fitted curve at half-maximal effect; % is scaled to controls: 0 for no effect and ±100 for the full control effect; nearly all actives have a fitted effect of over 50% in size
MARV entry inh = blocks Marburg virus binding to or entry into cells; Marburg virus pseudotyped entry inhibition, cell reporter; hit rate 1.8% among 300,000; Potency, µM (series often up to 37.8 µM), for inactives: top-dose activity change, negative = inhibition, usual class: inhibitors; calls by dose curve; tested in HEK293 cells; also: potency is read from the fitted curve at half-maximal effect; % is scaled to controls: 0 for no effect and ±100 for the full control effect
Shiga toxin inh = Shiga toxin inhibition. AID 2315. hit rate 9.2% among 290,000. Vero cells, Shiga toxin protein synthesis inhibition reporter. inhibition, % at 38.7 µM; in the data active = inhibition mostly above about 28%, no sharp cut-off; inactive = mostly below about 43%; also: 0% is about no effect
The depositor's hits bear a star; i = inactive; ? = inconclusive; . = not tested or not shown; [ ] = another dose, or the depositor's remark. The full list was thinned out, with hits kept by preference.

SMILES	Cycloheximide cs	VACV Venus inh	Vaccinia mCherry	LASV entry inh	MARV entry inh	Shiga toxin inh
Cc1cc(NC(=O)CSc2nc(N)c(NC(=O)c3ccccc3F)c(=O)[nH]2)no1	-3	-10%	i	?	13%	-6
CC(=O)c1c(Cl)nc2cccc3c2c1-c1ccccc1C3=O	-3	4%	-25%	4%[46.1 µM]	-4%[46.1 µM]	-11
O=C(CSc1cn(Cc2ccccc2)c2ccccc12)N1CCOCC1	21*	-5%	3%	.	.	96*
Cc1c(O)ccc(NC(=O)/C=C/c2ccccc2)c1C	12	-12%	-16%	0%	16%[46.1 µM]	48*
O=C(NCC1CCCO1)c1ccc2nc(N3CCCCC3)sc2c1 (stereo not given)	51*	-15%	14%	5%	9%	88*
CCN(CC)CC(=O)c1ccc(-c2ccccc2)cc1	18	.	.	1%	8%	20
CC(C)Cn1c(SC(C)C(=O)Nc2ccc3c(c2)OCCO3)nc2ccccc2c1=O (stereo not given)	1	-9%	-5%	12µM*	?	4
CCn1ccc(C(=O)Oc2ccc(C(C)C)cc2)n1	36*	8%	-26%	4%	12%	71*
O=C(N/N=C\c1cn(-c2ccccc2)nc1-c1ccccc1)c1ccc2c(c1)OCO2	16*	-35%	.	-16%	?	23
CC(C)CC1C(=O)N(Cc2cn(CC3CCCCC3)nn2)CCS(=O)(=O)N1Cc1ccc(-c2ccncc2)cc1 (stereo not given)	.	-24%	-11%	14µM*	.	.
CC(=O)N(C)c1ccc(N=Nc2ccc3ncccc3c2)cc1	.	-8%	?	10µM*	?	.
c1ccc2c(c1)nc1n2C2(N3CCOCC3)CCCC2C1N1CCOCC1 (stereo not given)	10*	.	.	2%	12%	42
CSc1ncccc1-c1nc2ccccc2[nH]1	28*	-8%	-10%	11%	?	51
CCOC(=O)c1ccc(NC(=O)c2cccc(C)c2[N+](=O)[O-])cc1	20*	-10%	i	?	?	52*
COC(=O)c1cccc(CSc2nnc(C)s2)c1	23*	.	.	?	2%	97*
C=C(C)CSc1nnc(-c2ccc(OC)cc2)n1N	45*	-3%	-5%	9%	15%	53*
COc1cccc(C(=O)Nc2cc(-c3cn4cccnc4n3)ccc2C)c1OC	.	-5%	-12%	12%[46.1 µM]	.	.
CN(C)c1nc(NC2CCC(NC(=O)c3ccc(F)c(F)c3)CC2)nc2ccccc12 (stereo not given)	-1	.	.	.	.	-2
Cc1ccccc1NC(=O)CCc1c(C)nn(-c2ccc(N3CCOCC3)nn2)c1C	6	-25%	-17%	8%[46.1 µM]	4%[46.1 µM]	28
Cc1ccc(CNC(=O)CSCc2ccc(F)cc2)cc1	7	7%	-13%	?	?	18
COc1ccc(CNCC(=O)Nc2ccccc2-n2cccc2)cc1	10	?	?	.	.	7
CC(C)CCn1cnc2c(sc3nc4c(cc32)CSC(C)(C)C4)c1=O	38*	-12%	i	3%	-13%	43*
CCOc1ccc(NC(=O)c2ccc3c(SCC(=O)O)c4c(nc3c2)CCC4)cc1	.	5%	0%	-1%[46.1 µM]	26%[46.1 µM]	.
NC(=O)CSc1nnc(-c2ccccn2)n1N	0	.	.	.	.	36
COc1cccc(C2=Nn3c(nnc3-c3ccccc3OC)SC2)c1	-1	.	.	.	.	2
SMILES	Cycloheximide cs	VACV Venus inh	Vaccinia mCherry	LASV entry inh	MARV entry inh	Shiga toxin inh
CC(=O)N[C@@H](CSC/C=C(\C)CC/C=C(\C)CC/C=C(\C)CCC=C(C)C)C(=O)O	.	-16%[3.33 µM]	-14%	.	.	.
CCc1ccccc1NC(=O)N1CCCc2ccccc21	43*	6%	-1%	10%[46.1 µM]	13%[46.1 µM]	59*
CCCNC(=O)/C=C/c1ccc(C(C)C)cc1	47*	-17%	-12%	18µM*	?	64*
COc1ccc(N2CCN(C(=O)CSc3c4c(nc5ccc(Cl)cc35)CCCC4)CC2)cc1	.	-18%	-7%	?	-12%[46.1 µM]	.
CC1(C)Cc2c(cnn2-c2ccccc2)C(NC(=O)c2ccc[n+]([O-])c2)C1 (stereo not given)	9	-8%	-12%	1%	20%	-22
Cc1ccc(NC(=O)Cn2cccc2)c(C)c1	8	-13%	i	4%	0%	-6
COc1ccc(O)c(C(=O)c2cnn(C(=O)c3cccc(N(C)C)c3)c2)c1	.	-9%	-24%	3%	-5%	.
COC(=O)c1sccc1S(=O)(=O)N(CC(=O)Nc1ccc(C)cc1)c1ccccc1	.	-8%	-13%	-13%[46.1 µM]	.	.
Oc1ccc(C2=NNC(=NCc3ccc4c(c3)OCO4)SC2)c(O)c1	32*	-29%	?	-12%	?	14
O=C(NCC1OCCc2ccccc21)c1cc(COc2c(F)cccc2F)on1 (stereo not given)	35*	-2%	-13%	?	?	49*
O=C(C[C@H]1C[C@@H]2c3cc(NC(=O)Nc4ccccc4F)ccc3O[C@@H]2[C@H](CO)O1)NCc1ccccn1	.	-4%	-3%	.	.	.
CCOC(=O)C1=C2NC(=O)c3ccccc3N2C(=O)C1	4	17%	0%	14%	29%[46.1 µM]	-1
COc1ccccc1C(=O)Nc1ccc2c(c1)nc(CCNC(C)=O)n2C	17*	.	.	21%	19%	26
COc1cc(/C(C)=N/NC(=O)CN2CCN(S(=O)(=O)c3ccc(C)cc3)CC2)ccc1O	1	.	.	.	.	-7
COc1ccc(C2CC(=O)N(Cc3cccc(C)c3)c3c2c(C)nn3-c2nc(C)cc(C)n2)c(OC)c1 (stereo not given)	.	-1%	-13%	-6%[46.1 µM]	?	.
O=C(CSc1ccc(-c2cccnc2)nn1)Nc1ccccc1	6	-17%	-15%	-2%	-9%	8
Cc1ccc(-c2csc(NC(=O)C3=COCCO3)n2)cc1	42*	-29%	-5%	-27%	?	51*
O=S(=O)(Nc1ccccc1)c1ccc(NS(=O)(=O)c2c(F)cccc2F)cc1	-1	-5%	-7%	-12%	-4%[46.1 µM]	3
CCC(CC)C(=O)Nc1cccc(C(=O)Nc2nccs2)c1	3	.	.	1%	8%	-12
O=C(Nc1cnccn1)c1ccc(Cl)cc1	5	-6%	i	23%[46.1 µM]	10%[46.1 µM]	58*
c1ccc2[nH]c(CCCCCc3nc4ccccc4[nH]3)nc2c1	.	-20%	i	.	.	.
O=C(O)c1cccc(NC(=O)c2cc(NC(=O)c3ccccc3)cc(NC(=O)c3ccccc3)c2)c1	-5	-5%	-28%	-11%[46.1 µM]	8%[46.1 µM]	-11
COc1ccc(C(=O)O/N=C(\N)c2ccccn2)cc1	-11	1%	i	?	?	-29
O=C(Nc1ccc2c(c1)OCCO2)Nc1ccc2c(c1)OCO2	33*	-13%	-12%	8.9µM*	?	62*
